This is one part of a sample in which hits are shown more often than they occur.
Eya2 inh: Eya2 (human) phosphatase inhibition; O00167; recombinant Eya2, OMFP fluorescence dephosphorylation (OMFP is methylfluorescein phosphate); Potency, µM (doses to about 76.9 µM), for the others: at the top dose activity, negative = inhibition, most hits filed as inhibitors; 0.006% of 330,000 active; further: on the % scale 0 is the no-effect control and ±100 the full control effect
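Eya2 protein (added as 0.2 uM solution) was preincubated with compound for 10 min at ambient temperature in 50 mM HEPES pH 7.5, 50 mM NaCl, 5 uM MgCl2, 0.05% BSA, 1 mM DTT. OMFP (added at 50 uM) then reacted 10 min; fluorescence read at 485/525 nm.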
USP2a inh: blocks human ubiquitin-specific protease USP2a. O75604. 0.01% of 330,000 active. AID 463254. Potency, µM (highest dose often 38.3 µM), inactives show at the top dose activity change, negative = inhibition, hits mostly inhibitors. USP2 core, Ub-CHOP2 coupled fluorogenic reporter, 485/531;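 further: plate controls were DMSO wells for no effect and full inhibition by NEM control for full effect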
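Deubiquitinase activity read as fluorescence (485/531 nm) after Ub-CHOP2 cleavage activates the enterokinase reporter on its substrate; USP2 core 10nM, Ub-CHOP2 and substrate 25nM each, 30min compound preincubation then 60min RT; data normalized to NEM, curves fitted.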
GALK inh: galactokinase (human) inhibition; AID 1868; 0.007% of 270,000 active; Potency, µM (doses to about 57.5 µM), without a hit: at the highest dose activity change, negative = inhibition, usual class: inhibitors; Purified GALK, Kinase-Glo residual ATP luminescence; further: on the % scale 0 is the no-effect control and ±100 the full control effect
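ATP-depletion format; final 35 uM ATP, 100 uM D-galactose, 5 nM enzyme; pH 8.0 HEPES/Mg2+ buffer; 60 min RT; luminescence read 10 min after detection reagent.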
ClpP mod: qHTS Assay for Activators of ClpP; 1.9% of 340,000 active; purified B. subtilis ClpP, FRET peptide cleavage, 20 min; Potency, µM (doses to about 57.5 µM), for inactives: top-dose activity change, negative = active; active means well fitted falling curve with a large enough effect; inconclusive means small, poorly fitted or top-dose-only effect; inactive means no such curve, though single readings can be large or run the other way; further: the source files actives as falling curves though it sought activators and does not explain the sign; nearly all actives have a fitted effect of over 65% in size
Target sequence (P80244 whole entry, looked up): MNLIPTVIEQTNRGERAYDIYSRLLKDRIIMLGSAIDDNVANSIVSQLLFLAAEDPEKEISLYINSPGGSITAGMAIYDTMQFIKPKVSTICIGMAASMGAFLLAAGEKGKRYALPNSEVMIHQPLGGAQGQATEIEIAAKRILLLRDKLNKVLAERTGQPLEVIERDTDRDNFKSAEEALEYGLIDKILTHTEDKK
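FRET quenching reversal measured ClpP activation: 10 microg/mL B. subtilis ClpP at pH 8 with the FRET-FV decapeptide, read at 430 nm after 320 nm excitation. The 20-min minus 0-min signal was scaled between DMSO/no-enzyme wells and ADEP (5.8 microM final).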
Starred values were filed as active, the others as inactive; ? = inconclusive; . = not tested or not shown. Unless noted, the call rests on the fitted dose curve; in most records, active means well fitted inhibition curve with a large enough effect; inconclusive means small, poorly fitted or top-dose-only effect, or effect the other way; inactive means flat fitted curve, though single readings scatter. Potency means the concentration at half of the fitted maximal effect.

SMILES | Eya2 inh | USP2a inh | GALK inh | ClpP mod
COc1ccc(-c2nc3ccccc3o2)cc1NC(=O)c1ccc(-c2ccc(Br)cc2)o1 | . | . | . | -19%
N#Cc1c(-c2ccccc2)cc(-c2ccccc2)[nH]c1=O | ? | -4% | 0% | 4%
Cc1ccccc1OC(C)C(=O)Nc1ccc2c(c1)OCO2 (stereo not given) | -1% | 2% | -6% | 0%
Cc1ccc2nc(COc3ccccc3NC(=O)C(C)(C)C)cc(=O)n2c1 | . | . | . | 25µM*
COc1ccc(-c2coc3c(C(=O)Nc4ccc(OC)nc4)cccc23)c(C)c1 | . | . | . | -27%
Cc1cc2ccccc2c(=O)n1CC(=O)N1CCN(c2cccc(Cl)c2)CC1 | -19% | -7% | -5% | -27%
O=C(CSCc1ccccc1Cl)N1CCN(c2ccccn2)CC1 | -24% | 1% | 0% | 32µM*
c1ccc(-c2c(-c3ccccc3)n(Cc3ccco3)c3ncnc(NCCCn4ccnc4)c23)cc1 | -44% | -17% | -3% | 25µM*
CCOc1ccc(CCNC(=O)Cn2c(-c3cccs3)cc3cc(F)ccc32)cc1OCC | . | . | . | 4%
COCC(=O)Nc1cc(OC)cc(OC)c1 | -16% | 3% | 0% | 28µM*
O=C(COc1cccc2c1CCN(Cc1ccccc1F)C2=O)N1CCCCC1 | -12% | 3% | 1% | .
Cc1cc(C)cc(N(CC(=O)N/N=C/c2ccncc2)S(=O)(=O)c2ccccc2)c1 | -4% | 0% | 0% | 6.3µM*
CCOc1ccc2oc(C(=O)OCC(=O)NC(=O)NC3CCCC3)c(C)c2c1 | 1% | 3% | 2% | 22µM*
Cc1cc(C)c(NC(=S)N2CCC(N(C)CC3CCCO3)CC2)c(C)c1 (stereo not given) | 0% | 4% | 0% | -1%
COc1ccc(-c2nn(-c3ccccc3)cc2/C=N/NC(=O)c2cccc(S(=O)(=O)Nc3ccccc3OC)c2)cc1 | 0% | 1% | 3% | 18µM*
CCCCS(=O)(=O)CC(O)CSc1nc(-c2ccc(C)cc2)cc(-c2ccccc2)c1C#N (stereo not given) | . | . | . | 3.5µM*
C#CCOCCOCCOCCNc1nc(N2CCN(C(=O)CCCCCCCCCCNC(=O)[C@H](CCCCN)n3cc(C[C@@H](C)CC)nn3)CC2)nc(N2CCN(C(=O)CCCCCCCCCCNC(=O)[C@H](CCCN=C(N)N)n3cc(C[C@@H](C)CC)nn3)CC2)n1 | ? | 10µM* | . | 0%
COc1cc(/C=N/NC(=O)c2ccncc2)cc2c1OCO2 | 4% | 0% | 3% | 0%
COC(=O)c1cc(OC)c(OC)cc1NC(=O)CC1CCCCC1 | -23% | 1% | 0% | 28µM*
COc1ccc(CNC(=O)c2cnc3sc4cc(OC)ccc4n3c2=O)cc1 | . | . | . | -27%
CCCCn1c(NC(C)=O)c(C#N)c2nc3ccccc3nc21 | -2% | 3% | 0% | 28µM*
N#Cc1nc(-c2ccco2)oc1NCCCN1CCOCC1 | 29% | 5% | 2% | 3.5µM*
Cc1ccccc1NC(NC(=O)c1cccs1)C(Cl)(Cl)Cl (stereo not given) | -3% | -4% | -7% | 25µM*
O=C(NNS(=O)(=O)c1cc(Cl)c(Cl)cc1Cl)c1cccnc1 | 9% | -6% | 3% | 0%
COc1ccc2[nH]c(=O)c(CN(C(=O)c3ccco3)C(C)C)cc2c1 | -15% | 2% | 6% | .
SMILES | Eya2 inh | USP2a inh | GALK inh | ClpP mod
O=C(/C=C/c1cccc([N+](=O)[O-])c1)Nc1ccc(Cl)cn1 | -2% | 0% | 1% | 2%
CCOC(=O)N1CCN(C(=S)NC(=O)c2ccc(F)c(F)c2)CC1 | -13% | 4% | -1% | 28µM*
CCOC(=O)c1c(NC(=O)c2ccccc2C)sc2c1CC(C)(C)OC2 | 18% | 2% | 0% | ?
CCCC(=O)Nc1ccc2oc(=O)ccc2c1 | 9% | 1% | 0% | 25µM*
Cc1ccc(NC(=O)c2ccccc2NS(=O)(=O)c2ccc(F)cc2)cc1S(=O)(=O)N1CCCCC1 | 1% | -10% | 0% | 32µM*
O=c1oc2cc(O)ccc2cc1-c1nc2c(s1)CCc1ccccc1-2 | 43% | ? | -2% | 20µM*
CCc1ccc(Nc2nc(N)nc(CSc3nc4ccccc4s3)n2)cc1 | -3% | -1% | -2% | -5%
CCOC(=O)N1CCN(C(=O)Nc2ccc3nc(C)sc3c2)CC1 | 10% | 0% | -2% | -19%
CCN(CC)S(=O)(=O)c1ccc(S(=O)(=O)Nc2ccc3c(c2)oc2ccccc23)cc1 | -11% | -13% | 0% | 0%
COc1cccc(/C=C(/C(=O)OCC(=O)NCC2CCCO2)c2ccccc2)c1 (stereo not given) | -11% | 3% | 8% | .
COc1cc(OC)cc(-c2nc3cc(C)ccc3o2)c1 | -14% | 2% | 1% | 25µM*
COC(=O)c1c(NC(=O)Cn2cc([N+](=O)[O-])cn2)sc2c1CCC2 | 8% | 10% | -4% | 13µM*
CC(=O)CCc1c(C)[nH]c2ccc(NC(C)=O)cc2c1=O | -1% | 2% | 1% | 25µM*
